Measurements as given in article PMC4336329 (PLoS ONE, 2015).
Out of some 310,000 compounds screened, about 14,000 (4.5%) showed an effect of 50% or more. Effects have a minus sign here. The full list was thinned out, with strong results kept by preference.

What follows are compounds tested against human ether-à-go-go-related gene (hERG) potassium channel (human, UniProt Q12809) (assay: primary screen, population patch clamp on CHO cells stably expressing hERG; higher = less effect of the substance).
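Also: peak tail current of the secondary pulse compared with the same well before compound.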

human ether-à-go-go-related gene (hERG) potassium channel, sequence (Q12809 whole entry, looked up): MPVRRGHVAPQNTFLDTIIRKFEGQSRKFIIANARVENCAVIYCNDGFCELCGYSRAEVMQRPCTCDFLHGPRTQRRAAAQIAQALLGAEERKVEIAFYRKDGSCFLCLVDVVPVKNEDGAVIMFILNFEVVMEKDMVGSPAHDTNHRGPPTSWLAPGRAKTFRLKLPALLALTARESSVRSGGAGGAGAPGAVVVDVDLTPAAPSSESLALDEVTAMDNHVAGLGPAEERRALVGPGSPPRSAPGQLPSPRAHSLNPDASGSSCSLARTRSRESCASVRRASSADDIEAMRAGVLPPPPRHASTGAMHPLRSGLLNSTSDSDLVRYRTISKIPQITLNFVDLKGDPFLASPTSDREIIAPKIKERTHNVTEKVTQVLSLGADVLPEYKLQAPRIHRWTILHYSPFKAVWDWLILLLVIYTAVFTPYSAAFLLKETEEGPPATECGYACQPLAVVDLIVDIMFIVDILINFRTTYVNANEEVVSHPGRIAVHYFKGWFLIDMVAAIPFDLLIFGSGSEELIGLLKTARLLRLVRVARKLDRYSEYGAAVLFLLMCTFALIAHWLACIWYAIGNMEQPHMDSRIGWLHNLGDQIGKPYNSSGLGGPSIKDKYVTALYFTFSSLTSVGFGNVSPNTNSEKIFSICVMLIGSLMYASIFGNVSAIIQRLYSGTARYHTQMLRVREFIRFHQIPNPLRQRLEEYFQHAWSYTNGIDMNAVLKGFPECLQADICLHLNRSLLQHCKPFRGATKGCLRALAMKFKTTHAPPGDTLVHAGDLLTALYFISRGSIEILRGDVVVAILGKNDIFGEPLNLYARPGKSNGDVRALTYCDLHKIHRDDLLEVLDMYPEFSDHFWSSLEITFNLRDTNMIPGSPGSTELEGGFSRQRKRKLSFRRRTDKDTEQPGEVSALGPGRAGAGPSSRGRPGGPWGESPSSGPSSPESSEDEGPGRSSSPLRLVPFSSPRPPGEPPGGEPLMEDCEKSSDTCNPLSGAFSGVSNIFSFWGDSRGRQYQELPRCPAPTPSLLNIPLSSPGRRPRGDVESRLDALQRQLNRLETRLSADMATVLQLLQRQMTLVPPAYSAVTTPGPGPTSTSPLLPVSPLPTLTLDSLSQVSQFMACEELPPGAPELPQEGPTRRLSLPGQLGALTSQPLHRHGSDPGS

Structure (SMILES)	hERG current change (%, negative = inhibition) at 10uM [%]
Cn1cc(-c2ccccc2C(N)=O)c(=O)c2ccccc21	5.37
CC(C)(C)OC(=O)N1CCC(c2c(C(=O)NC3CC3)cnn2-c2ccccc2)CC1	-22.9
C/C(=N\NC(=O)c1ccncc1)c1cccc(NC(=O)c2ccc(C(C)(C)C)cc2)c1	-53.7
COc1ccccc1-n1cnc2cc(NS(=O)(=O)c3ccc(Br)cc3)ccc21	-3.3
CC(=O)c1ccc(S(=O)(=O)N2CCCC(N(C)CCc3ccccc3)C2)cc1 (stereo not shown)	-81.2
COC(=O)c1c(NC(=O)Cc2ccccc2)sc2c1CCN(C(C)C)C2.Cl	-61.4
CCCCC(=O)Nc1ccc2c(c1)C(=O)NC2=O	2.21
Cc1ccc(-n2[nH]c(C)c(C=Nc3ccc(S(=O)(=O)Nc4nccs4)cc3)c2=O)c(C)c1	-35
COc1c(C)cccc1C(=O)Nc1cc(Cl)ccc1N1CCOCC1	7.1
Oc1ccccc1N1CCN(CC(O)COCc2ccccc2Cl)CC1 (stereo not shown)	-42
Nc1nc(Cl)cc(Oc2ccc(Cl)cc2)n1	9.29
O=C(NCc1ccccc1)N1CCC(Cc2ccccc2)CC1	10.5
O=C(Cc1cccc2ccccc12)NC(NC(=S)Nc1ccccc1Cl)C(Cl)(Cl)Cl (stereo not shown)	11.7
COc1ccc(-n2c(CNc3ccc(C)cc3)nnc2SCc2ccccc2)cc1	-7.09
CCOc1ccc(CN2CCC(Cc3ccccc3)CC2)cc1	-78.3
C=CCNC(=O)/C(=C\c1ccc2c(c1)OCO2)NC(=O)c1ccc(Br)cc1	-30
CCCc1cc(=O)oc2cc(OCC(=O)N3C[C@H]4C[C@@H](C3)c3cccc(=O)n3C4)c(Cl)cc12	-14.7
Cc1ccccc1CN1CCCOCCS1(=O)=O	-0.4
COc1ccc(C2CC(c3ccc(F)cc3)n3nc(NC(=O)c4ccco4)nc3N2)cc1 (stereo not shown)	-60.3
Cc1cc(C(=O)NCCCn2ccnc2)sc1-c1ccccc1	-10.3
CCOC(=O)C1CCN(C(=O)CCc2c(C)nc3cc(-c4ccc(OC)cc4OC)nn3c2C)CC1	-70.7

Structure (SMILES)	hERG current change (%, negative = inhibition) at 10uM [%]
Cc1cccn2c(=O)c3cc(C(=O)NCc4ccco4)c(=N)n(C4CCCC4)c3nc12	-78.8
Cc1ccc(S(=O)(=O)/C(C#N)=C/c2c(N3CCOCC3)nc3c(C)cccn3c2=O)cc1	-56
S=C(Nc1ccccc1)N1CCN(Cc2ccccc2)CC1	-4.13
CCC1=Nc2cc(C(=O)NCCN3CCOCC3)ccc2Sc2ccc(C)cc21	-82.3
CCOC(=O)c1nn(-c2ccc(C)cc2)c(=O)cc1OCC(=O)N1CCN(c2ccccc2)CC1	-51.9
Cc1cc(N2CCOCC2)nc2ccc(NC(=S)NC(C)C)cc12	-12.4
CC1=NN(C(C)C)C(=O)C1	8.62
COc1cc(C(=S)N2CCCC2)ccc1OCC(N)=O	17.8
COc1ccc(N2C(=O)CC(NC3CCCCNC3=O)C2=O)cc1 (stereo not shown)	8.59
CCOC(=O)c1cnc2ccc(OCC)cc2c1NCc1ccccc1	-40.3
O=S(=O)(c1ccccc1)N1CCC(n2nnc3cc(F)ccc32)CC1	-27.7
O=C(Cn1c(=O)c2cccn2c2cccnc21)N1CCN(c2ccc(Cl)cc2)CC1	-47
N#CC1(NC(=O)CSc2nc3ccccc3s2)CCCCC1	-15.7
Cn1cnc(S(=O)(=O)NC2CCN(Cc3c(F)cccc3Cl)CC2)c1	-18.6
COc1cc(OC)cc(C(=O)NNC(=O)Cc2ccc(OC)c(S(=O)(=O)N3CCOCC3)c2)c1	-1.89
CC1(c2ccccc2)NC(=O)N(CC(=O)Nc2nnc(C3CC3)s2)C1=O (stereo not shown)	12.1
Cc1oc(-c2cccc(Cl)c2)nc1CS(=O)(=O)CC(=O)NCCN1CCCC1	-0.675
O=C(Nc1cccc(F)c1)C1CCN(C(=O)c2ccccc2Cl)CC1	-8.66
COc1cccc(CNC23CC4CC(CC(C4)C2)C3)c1OCc1ccccc1.Cl	-50
CSCCC(NS(=O)(=O)c1ccc(C)cc1)C(=O)N1CCN(C(C)=O)CC1 (stereo not shown)	3.56
O=C1C2CCCN2C(=O)N1CCCCN1CCN(c2ccccc2)CC1 (stereo not shown)	-21.6

Structure (SMILES)	hERG current change (%, negative = inhibition) at 10uM [%]
COc1cc(CN2CCC(C(=O)N3CCN(c4ccccc4F)CC3)CC2)cc(OC)c1O.O=C(O)C(=O)O	-3.74
Cc1ccc(CNc2cc(C(=O)O)ccc2C)s1	19.2
CCc1ccc(CN(C)CC(=O)Nc2sccc2C#N)cc1	-16.4
COc1ccccc1-n1cnc2cc(NS(=O)(=O)c3ccccc3)ccc21	-57.5
CCCc1ccc(OCCNC(=O)CC)cc1	-10.9
O=C(CSc1ccc(Br)cc1)N1CCN(C(=O)c2ccco2)CC1	-62.4
COc1ccc(CSc2nc3ccccc3c(=O)[nH]2)cc1F	36.6
O=C(/C=C/c1cccc([N+](=O)[O-])c1)NC1CC2CCC1C2 (stereo not shown)	-24.7
CN(C)CCCNc1ncnc2c1cnn2-c1ccccc1	-22.8
Cc1c(Br)cc(C(=O)N2CCCC2)c(C)c1C	0.525
CCCc1nc2c(c(=O)c3ccccc3n2C)c(=O)n1C1CCCCCC1	-10.1
CSC1=NCCN1C(=O)COc1ccccc1	11.3
CCOC(=O)c1cnc2ccc(OC)cc2c1Nc1ccc2c(c1)OCCO2	1.43
CCC(C)NCCOCCOc1ccc(Cl)c(C)c1C.O=C(O)C(=O)O (stereo not shown)	-31.7
Cc1ccc(SCc2cc(=O)c3c(=O)n(-c4ccccc4)[nH]c3[nH]2)cc1	7.34
Cc1c(N=N/C(C(=O)Nc2ccccc2)=C(/O)c2ccccc2)c(=O)n(-c2ccccc2)n1C	8.85
CC1CN(c2ncnc3c2c(-c2ccccc2)cn3-c2ccc(F)cc2)CC(C)O1 (stereo not shown)	12
C/C(CC(=O)Nc1ccc2c(c1)OCCO2)=N\NC(=O)c1ccc([N+](=O)[O-])cc1Cl	-5.37
O=C(CN1C(=O)NC2(CCCC2)C1=O)N1CCN(c2cccc(C(F)(F)F)c2)CC1	-24.5
